Test results reported in PubChem BioAssay.
“And” between values parts separate entries of the source, which are not always exact repeats. Equal entries are not always repeated. The source made the active and inactive calls.

Key:
[1] = test system: Plasmodium falciparum Sir2 (PF13_0152, Sir2A); assay: pfSir2 binders on small-molecule microarrays, primary screen, biochemical, small-molecule microarray, 635 nm fluorescence (AID 1098); details: small-molecule microarray binding, fluorescence 635 nm; higher = more signal;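 also: score merges spot fluorescence intensity with its signal-to-noise ratio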
[2] = small-molecule microarray binders of probe aDKK1, primary screen, biochemical, biotinylated probe, 635/667 nm fluorescence (AID 1099); details: higher = more signal;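 also: score merges 667nm spot fluorescence with signal to noise across triplicate slides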
[3] = small-molecule microarray binders of probe aCHRDL2, primary screen, biochemical, biotinylated probe, 635/667 nm fluorescence (AID 1100); details: higher = more signal
[4] = splicing luciferase reporter signal modulators, primary screen, spliceosome inhibition project, cell-based, HEK293, splice +/- reporter (AID 1101); details: luminescence, 24 h, higher = more signal, called active from +8 up or from −8 down;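 also: HEK293 cells carrying a splicing-competent luciferase reporter gene; test concentration not given here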
[5] = target: Fibroblast growth factor 10 (Homo sapiens) (UniProt O15520); assay: FGF10 binders on small-molecule microarrays, primary screen, biochemical, small-molecule microarray, 635 nm fluorescence (AID 1102); details: FGF10 binding, fluorescence 635 nm, higher = more signal
[6] = test system: glycogen synthase kinase-3 (GSK3A per assay name; protocol says GSK3B); assay: GSK3 binders on small-molecule microarrays, primary screen, biochemical, small-molecule microarray, 635 nm fluorescence, GSK3A (AID 1103); details: small-molecule microarray binding, fluorescence 635 nm; higher = more signal; also: the record names both GSK3A and GSK3B
[7] = target: Epidermal growth factor receptor (Homo sapiens) (UniProt P00533); assay: EGFR binders on small-molecule microarrays, primary screen, biochemical, small-molecule microarray, 635 nm fluorescence (AID 1104); details: EGFR binding, higher = more signal;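 also: score merges 667 nm emission intensity with spot signal to noise over triplicate slides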
[8] = target: Follistatin-related protein 3 (Homo sapiens) (UniProt O95633); assay: FSTL3 binders on small-molecule microarrays, primary screen, biochemical, small-molecule microarray, 635 nm fluorescence (AID 1105); details: FSTL3 binding, higher = more signal;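 also: score merges emission near 667 nm and signal to noise per printed spot across three slides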
[9] = target: Dickkopf-related protein 1 (Homo sapiens) (UniProt O94907); assay: DKK1 binders on small-molecule microarrays, primary screen, biochemical, small-molecule microarray, 635 nm fluorescence scan (AID 1106); details: DKK1 binding, higher = more signal;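 also: score merges emission near 667 nm with signal to noise over three replicate slides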
[10] = test system: Inhibin beta A chain (activin A); assay: INHBA (activin A) binders on microarrays, primary screen, biochemical, small-molecule microarray, 635 nm fluorescence scan (AID 1107); details: small-molecule microarray binding, higher = more signal;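 also: mouse activin A protein probed at 4.33 µg/mL on printed slides; score merges bound-protein fluorescence near 667 nm with spot signal-to-noise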
[11] = test system: Human papillomavirus type 1a protein E7 (residues 44-93); assay: HPV1a E7 fragment binders on microarrays, primary screen, biochemical, small-molecule microarray, residues 44-93, 635 nm fluorescence (AID 1108); details: small-molecule microarray binding, fluorescence 635 nm; higher = more signal;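 also: E7 fragment applied at 1 µg/mL in TBST for 1 h at 4 C; score combines spot fluorescence with its signal to noise ratio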
[12] = modulators of HCV replicon luciferase signal, primary screen, HCV replication inhibitor project, Huh7 cells, luciferase reporter (AID 1109); details: 48 h, higher = more signal;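 also: huh7 hepatoma cells harbouring a luciferase neomycin HCV replicon reporter; luciferase luminescence as measure of HCV replicon replication; test concentration not given here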
[13] = target: Left-right determination factor 2 (Homo sapiens) (UniProt O00292); assay: LEFTY2 binders on small-molecule microarrays, primary screen, biochemical, small-molecule microarray, 635 nm fluorescence scan (AID 1110); details: LEFTY2 binding, higher = more signal
[14] = target: Calmodulin-1 (Homo sapiens) (UniProt P0DP23); assay: CALM1 binders on microarrays, EGTA buffer, profiling panel, biochemical, small-molecule microarray, Cy5-labelled CALM1 (AID 1111); details: Cy5-CALM1 binding fluorescence, higher = more signal;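 also: labelled calmodulin applied in Tris saline Tween buffer holding calcium plus EGTA and DTT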
[15] = target: Calmodulin-1 (Homo sapiens) (UniProt P0DP23); assay: calcium-bound CALM1 binders on microarrays, profiling panel, artefact control for SMM control-protein annotation, biochemical, small-molecule microarray, Cy5-labelled CALM1, plus calcium (AID 1112); details: Cy5-CALM1 binding fluorescence, higher = more signal;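 also: score merges spot fluorescence with signal to noise from triplicate slides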
[16] = small-molecule microarray binders of probe aWnt5a, primary screen, biochemical, biotinylated probe, 635/667 nm fluorescence (AID 1113); details: higher = more signal;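 also: score merges 667 nm fluorescence intensity with signal-to-noise per printed feature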
[17] = small-molecule microarray binders of probe aShh, primary screen, biochemical, biotinylated probe, 635/667 nm fluorescence (AID 1114); details: higher = more signal;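 also: probe is biotin-labelled aShh protein from a stem cell growth factor screen; measures binding of labelled protein to compounds printed on the slide; score merges feature fluorescence at 667 nm with signal-to-noise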
[18] = small-molecule microarray binders of probe aNog, primary screen, biochemical, biotinylated probe, 635/667 nm fluorescence (AID 1115); details: higher = more signal;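 also: probe is biotinylated aNog protein used at 0.15 µg/mL for 1 h at 4 C; z-score combines 667 nm fluorescence of each spot with its signal to noise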
[19] = target: Torsin-1A-interacting protein 1 (Homo sapiens) (UniProt Q5JTV8); assay: LAP1 binders from COS7 cell lysate, primary screen, small-molecule microarray, 635/667 nm fluorescence (AID 1116); details: COS7-hLAP1 lysate binding, 635 nm fluorescence, higher = more signal
[20] = target: Alpha-bungarotoxin (Bungarus multicinctus) (UniProt P60615); assay: alpha-bungarotoxin binders on microarray, profiling panel, artefact control for SMM control protein annotation, biochemical, small-molecule microarray, Alexa647 label, 635/667 nm fluorescence (AID 1117); details: alpha-BTX-A647 binding fluorescence, higher = more signal
Chain of Alpha-bungarotoxin (Bungarus multicinctus) (P60615 whole entry, looked up): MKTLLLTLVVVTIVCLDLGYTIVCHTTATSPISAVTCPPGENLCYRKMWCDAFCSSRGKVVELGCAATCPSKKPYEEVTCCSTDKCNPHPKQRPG

Chain of Dickkopf-related protein 1 (Homo sapiens) (O94907 whole entry, looked up): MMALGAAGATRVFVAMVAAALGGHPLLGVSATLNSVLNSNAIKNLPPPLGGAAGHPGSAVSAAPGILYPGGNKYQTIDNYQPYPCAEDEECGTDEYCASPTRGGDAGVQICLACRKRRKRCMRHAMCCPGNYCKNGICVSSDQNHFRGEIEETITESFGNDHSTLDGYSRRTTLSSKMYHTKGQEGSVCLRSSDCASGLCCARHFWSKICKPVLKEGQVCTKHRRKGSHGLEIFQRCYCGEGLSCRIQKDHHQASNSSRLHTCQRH
Chain of Follistatin-related protein 3 (Homo sapiens) (O95633 whole entry, looked up): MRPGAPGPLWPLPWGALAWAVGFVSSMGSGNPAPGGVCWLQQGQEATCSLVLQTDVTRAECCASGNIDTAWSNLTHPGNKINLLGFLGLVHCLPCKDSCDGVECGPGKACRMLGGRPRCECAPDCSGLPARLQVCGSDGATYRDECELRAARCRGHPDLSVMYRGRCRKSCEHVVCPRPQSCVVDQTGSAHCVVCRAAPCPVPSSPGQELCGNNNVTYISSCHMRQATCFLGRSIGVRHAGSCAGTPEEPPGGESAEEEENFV
Chain of Fibroblast growth factor 10 (Homo sapiens) (O15520 whole entry, looked up): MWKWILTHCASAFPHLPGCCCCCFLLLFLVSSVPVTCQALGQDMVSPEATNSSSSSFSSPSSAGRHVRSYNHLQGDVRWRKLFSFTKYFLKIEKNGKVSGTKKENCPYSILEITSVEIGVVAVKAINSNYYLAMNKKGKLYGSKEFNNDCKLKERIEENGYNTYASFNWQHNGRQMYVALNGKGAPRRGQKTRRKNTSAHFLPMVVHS
Chain of Left-right determination factor 2 (Homo sapiens) (O00292 whole entry, looked up): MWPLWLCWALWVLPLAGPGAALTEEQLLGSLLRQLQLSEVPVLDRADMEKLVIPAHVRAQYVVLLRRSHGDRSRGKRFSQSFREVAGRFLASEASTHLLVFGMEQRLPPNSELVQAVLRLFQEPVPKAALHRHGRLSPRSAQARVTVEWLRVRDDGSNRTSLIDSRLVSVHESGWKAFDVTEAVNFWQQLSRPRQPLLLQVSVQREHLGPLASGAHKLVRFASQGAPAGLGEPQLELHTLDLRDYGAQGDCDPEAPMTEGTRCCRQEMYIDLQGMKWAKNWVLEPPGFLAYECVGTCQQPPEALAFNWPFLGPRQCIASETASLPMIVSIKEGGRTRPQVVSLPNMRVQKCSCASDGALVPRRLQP
Chain of Epidermal growth factor receptor (Homo sapiens) (P00533 whole entry, looked up): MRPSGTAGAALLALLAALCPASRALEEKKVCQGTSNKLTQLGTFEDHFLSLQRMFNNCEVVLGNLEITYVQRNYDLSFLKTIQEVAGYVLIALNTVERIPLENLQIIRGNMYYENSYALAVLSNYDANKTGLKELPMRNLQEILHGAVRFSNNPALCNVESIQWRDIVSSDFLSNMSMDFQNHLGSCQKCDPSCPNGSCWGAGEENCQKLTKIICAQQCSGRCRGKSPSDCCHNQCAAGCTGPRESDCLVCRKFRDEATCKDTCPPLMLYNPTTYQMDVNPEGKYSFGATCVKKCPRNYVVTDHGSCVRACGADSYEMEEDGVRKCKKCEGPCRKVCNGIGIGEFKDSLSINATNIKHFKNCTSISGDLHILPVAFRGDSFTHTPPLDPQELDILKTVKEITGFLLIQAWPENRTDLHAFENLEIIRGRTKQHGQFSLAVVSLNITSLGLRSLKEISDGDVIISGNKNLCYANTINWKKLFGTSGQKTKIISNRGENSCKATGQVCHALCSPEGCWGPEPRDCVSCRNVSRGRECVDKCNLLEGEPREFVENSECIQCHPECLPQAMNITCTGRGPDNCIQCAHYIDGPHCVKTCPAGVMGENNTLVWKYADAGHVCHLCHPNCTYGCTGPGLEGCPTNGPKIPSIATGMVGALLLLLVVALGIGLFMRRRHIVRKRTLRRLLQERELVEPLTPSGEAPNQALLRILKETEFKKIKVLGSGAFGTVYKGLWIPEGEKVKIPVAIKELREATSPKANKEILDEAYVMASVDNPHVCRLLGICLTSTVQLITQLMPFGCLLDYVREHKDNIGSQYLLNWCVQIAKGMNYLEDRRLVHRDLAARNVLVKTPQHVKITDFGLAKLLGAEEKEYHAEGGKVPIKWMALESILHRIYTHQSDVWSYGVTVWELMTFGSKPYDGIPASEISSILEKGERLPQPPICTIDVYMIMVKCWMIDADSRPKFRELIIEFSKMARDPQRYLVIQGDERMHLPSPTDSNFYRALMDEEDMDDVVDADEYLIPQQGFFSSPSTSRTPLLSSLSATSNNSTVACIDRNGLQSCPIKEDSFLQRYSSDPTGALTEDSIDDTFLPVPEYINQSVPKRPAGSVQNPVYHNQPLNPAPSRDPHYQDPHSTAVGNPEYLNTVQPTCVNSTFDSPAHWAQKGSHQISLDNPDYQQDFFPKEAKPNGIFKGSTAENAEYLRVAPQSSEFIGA
Chain of Torsin-1A-interacting protein 1 (Homo sapiens) (Q5JTV8 whole entry, looked up): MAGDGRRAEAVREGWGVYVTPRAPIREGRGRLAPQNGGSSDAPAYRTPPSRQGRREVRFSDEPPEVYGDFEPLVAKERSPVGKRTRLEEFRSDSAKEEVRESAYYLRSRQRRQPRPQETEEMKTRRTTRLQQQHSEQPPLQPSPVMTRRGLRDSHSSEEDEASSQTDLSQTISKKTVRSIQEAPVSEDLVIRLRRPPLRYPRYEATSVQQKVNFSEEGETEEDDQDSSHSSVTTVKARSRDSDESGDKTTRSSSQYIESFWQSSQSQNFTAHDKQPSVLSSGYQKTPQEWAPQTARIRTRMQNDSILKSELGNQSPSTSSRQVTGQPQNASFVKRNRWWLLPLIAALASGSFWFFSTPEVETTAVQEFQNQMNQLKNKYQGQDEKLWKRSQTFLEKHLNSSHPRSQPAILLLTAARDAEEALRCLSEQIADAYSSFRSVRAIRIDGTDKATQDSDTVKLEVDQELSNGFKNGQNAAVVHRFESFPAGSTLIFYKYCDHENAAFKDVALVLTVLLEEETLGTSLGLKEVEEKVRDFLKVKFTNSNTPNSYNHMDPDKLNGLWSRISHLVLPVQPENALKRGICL

| SMILES | composite z-score [1] | composite z-score [2] | composite z-score [3] | z-score [4] | composite z-score [5] | composite z-score [6] | composite z-score [7] | composite z-score [8] | composite z-score [9] | composite z-score [10] | composite z-score [11] | z-score [12] | composite z-score [13] | composite z-score [14] | composite z-score [15] | composite z-score [16] | composite z-score [17] | composite z-score [18] | composite z-score [19] | composite z-score [20] |
| --- | --- | --- | --- | --- | --- | --- | --- | --- | --- | --- | --- | --- | --- | --- | --- | --- | --- | --- | --- | --- |
| C=CCN(C(=O)C1N(CCCCCCO)C(=O)C2C(C(=O)O)C3C=CC21O3)C(C)(C)C (stereo not given) | 2.09 and 0.74 | -0.164 and -0.432 | 0.991 and 1.09 | 0.717 (inactive) and 1.5 (inactive) | -2.17 and -2.31 | -1.18 and -1.05 | -2.13 and -1.6 | -2.45 and -1.52 | -3.24 and -3.14 | -3.68 and -2.77 | -1.46 and -0.783 | 0.31 and -0.387 | -3.98 and -3.63 | -0.332 and -0.397 | 0.915 and 0.825 | -0.348 and -0.364 | -0.221 and -0.123 | -0.176 and 0.338 | -1.85 and -0.489 | -1.42 and -1.95 |
| CCOC(=O)[C@@H]1CC=C2CC1C(=O)N1CCC[C@@H]1[C@H]2O[Si](C)(C)C(C)(C)C (stereo not given in full) | -0.632 and -0.617 | -0.0776 and -0.228 | -0.0464 and -0.898 | 0.474 (inactive) and 0.337 (inactive) | -0.182 and -1.24 | -0.0945 and -1.32 | -0.762 and -0.649 | -0.552 and -0.744 | 0.055 and -0.0246 | 0.401 and 0.933 | -1.02 and -0.733 | -0.558 and -1.14 | -0.355 and 0.279 | -1.9 and -1.57 | -0.312 and -1.91 | -0.0512 and -0.252 | 0.0611 and -0.2 | -0.0863 and -0.48 | -0.496 and -1.03 | -0.922 and -1.49 |
| CC(C)[Si]1(C(C)C)OCc2cc(CCCc3cc4c(c(CCc5ccccc5)n3)[Si](C(C)C)(C(C)C)OC4)nc(CCc3ccccc3)c21 | -1.24 and 0.202 | -0.181 and -0.246 | 0.057 and -0.55 | -1.52 (inactive) and 0.459 (inactive) | -0.0405 and 0.57 | -0.0221 and 0.559 | 0.327 and 0.456 | -0.291 and 0.745 | -0.106 and 0.458 | 0.557 and 0.0127 | 0.206 and 0.469 | -1.17 and -0.347 | 0.0155 and 0.497 | -0.372 and -0.238 | 0.797 and -0.487 | -0.152 and -0.148 | -0.27 and 0.0141 | -0.139 and -0.0168 | -0.421 and 0.248 | -1.36 and 0.0493 |
| CON(C)C(=O)c1nnc2c3ccccc3n(S(=O)(=O)c3ccc(C)cc3)c2n1 | 0.478 and 0.658 | -0.0748 and 0.249 | -0.487 and -0.75 | 0.317 (inactive) and 0.807 (inactive) | 0.638 and 0.746 | 0.67 and 1.25 | 0.484 and 0.58 | 0.476 and 1.02 | 0.614 and 0.551 | 0.454 and 0.688 | 0.652 and 1.1 | 1.78 and 1.38 | 0.755 and 0.321 | 0.761 and -0.142 | -0.318 and -1.11 | -0.0748 and -0.006 | -0.223 and 0.0022 | -0.373 and 0.0369 | 0.637 and 0.223 | 0.787 and 0.219 |
| C=CCN(CCCC)C(=O)C(c1cccs1)N(CCOCCO)C(=O)/C=C\C(=O)O (stereo not given) | 1.66 and -1.5 | 0.103 and -0.18 | 0.792 and 0.161 | -1.21 (inactive) and -1.32 (inactive) | -1.19 and -0.522 | -1.39 and -0.479 | -2.24 and -0.346 | -1.97 and -0.993 | -1.56 and -1.03 | -0.593 and 0.566 | -1 and -0.515 | -0.166 and 0.999 | -2.21 and -0.742 | -0.501 and -0.702 | 0.988 and 0.502 | -0.193 and -0.096 | -0.2 | 0.136 and 0.295 | 1.2 and 1.09 | -2.1 and 0.069 |
